About 79,000 compounds went through this panel and 15% of them were active in at least one assay; those are over-represented in the sample as a whole. Unmarked numbers belong to inactive results. The source made the active and inactive calls. Cut-off read from the data, not from the text of the source: active = growth inhibition above about 70%; inactive = the rest.
Assays:
[1] = NCI Yeast Anticancer Drug Screen. Data for the rad50 strain (AID 155);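 note: 0% = growth of vehicle-only cultures of the same strain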; conditions: S. cerevisiae rad50 strain growth inhibition, stronger effect = higher value
Summary of the method: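 Inhibition values express reduced yeast growth in compound-treated cultures relative to vehicle-treated controls.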

[2] = NCI Yeast Anticancer Drug Screen. Data for the mec2-1 strain (AID 157); conditions: S. cerevisiae mec2-1 strain, stronger effect = higher value
Summary of the method: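 Using mec2-1 yeast: add compound, measure growth, express inhibition versus vehicle-treated cultures.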

[3] = NCI Yeast Anticancer Drug Screen. Data for the sgs1 mgt1 strain (AID 161);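 note: 0% = growth of cultures given vehicle only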; conditions: S. cerevisiae sgs1 mgt1 strain, stronger effect = higher value
Summary of the method: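 Percent growth inhibition was derived by comparing compound-exposed mutant yeast with vehicle-exposed cultures. The strain carries alterations in DNA damage repair.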

[4] = NCI Yeast Anticancer Drug Screen. Data for the cln2 rad14 strain (AID 165);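 note: 0% = growth equal to vehicle treated cultures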; conditions: S. cerevisiae cln2 rad14 strain, stronger effect = higher value
Summary of the method: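 Yeast strain cln2 rad14, bearing defects in cell cycle control and DNA repair, serves as the test system; values reflect growth inhibition compared with vehicle.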

[5] = NCI Yeast Anticancer Drug Screen. Data for the bub3 strain (AID 167); conditions: S. cerevisiae bub3 mutant strain, stronger effect = higher value
Summary of the method: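 Steps: expose the mutant yeast strain to compound; grow alongside vehicle-treated cultures; measure growth; express inhibition against the vehicle cultures.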

[6] = NCI Yeast Anticancer Drug Screen. Data for the mlh1 rad18 strain (AID 175); conditions: S. cerevisiae mlh1 rad18 strain growth inhibition, stronger effect = higher value
Summary of the method: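 Steps: expose repair-defective yeast to compound; measure growth; express inhibition against vehicle-treated controls.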

[7] = at 5.0 µM (retest, dose inferred, filed as 0.5)
[8] = at 50.0 µM (retest, dose inferred, filed as 5.0)

SMILES	growth inhibition [1, 7]	growth inhibition [1, 8]	growth inhibition ([1]; at 50.0 µM)	growth inhibition [2, 7]	growth inhibition [2, 8]	growth inhibition ([2]; at 50.0 µM)	growth inhibition [3, 7]	growth inhibition [3, 8]	growth inhibition ([3]; at 50.0 µM)	growth inhibition [4, 7]	growth inhibition [4, 8]	growth inhibition ([4]; at 50.0 µM)	growth inhibition [5, 7]	growth inhibition [5, 8]	growth inhibition ([5]; at 50.0 µM)	growth inhibition [6, 7]	growth inhibition [6, 8]	growth inhibition ([6]; at 50.0 µM)
C/C(CC(O)(C(F)(F)F)C(F)(F)F)=N/Nc1ccc([N+](=O)[O-])cc1[N+](=O)[O-]	16%	99% (active)	99.2% (active)	-11%	99% (active)	99.5% (active)	-2%	99% (active)	99.5% (active)	13%	99% (active)	99.3% (active)	-10%	100% (active)	99.5% (active)	12%	99% (active)	99.3% (active)
CC(C)(C)C(=O)Nc1ccc2c(c1)C(=O)c1ccccc1C2=O	62%	96% (active)	82% (active)	44%	85% (active)	79.2% (active)	44%	91% (active)	80.7% (active)	38%	75% (active)	83.2% (active)	46%	71% (active)	87.5% (active)	62%	96% (active)	86.5% (active)
C=CCOC(=O)CCC(=O)N(CC)CC	4%	-10%	-8.95%	-1%	1%	-12.7%	-6%	-11%	-25.1%	-7%	0%	72.5% (active)	-2%	1%	-7.35%	-2%	-10%	-2.3%
O=[N+]([O-])c1cccc2c1[nH]c1c(-c3ccccc3)nccc12	2%	83% (active)	87.8% (active)	4%	83% (active)	47.8%	4%	93% (active)	81% (active)	0%	67%	80.3% (active)	1%	67%	40%	0%	89% (active)	89.8% (active)
O=S(=O)(Nc1ccc2ccc3cccc4ccc1c2c34)c1ccccc1	7%	25%	57.6%	3%	12%	34.9%	6%	45%	62.2%	-8%	-7%	17.6%	-4%	19%	56.9%	6%	55%	71.2% (active)
Brc1ccc(-c2c3ccccc3cc3c2ccc2ccccc23)cc1	1%	-14%	42.9%	1%	-10%	30.2%	2%	1%	47.8%	-2%	-24%	74.5% (active)	-5%	26%	38.1%	-4%	-9%	47.1%
CCOC(=O)C(=Cc1ccccc1)C(=O)OCC	20%	92% (active)	73% (active)	20%	91% (active)	88.8% (active)	9%	92% (active)	92.6% (active)	13%	78% (active)	69.5%	48%	94% (active)	92.2% (active)	12%	94% (active)	93.3% (active)
CC(=O)Nc1ccc(C(C)(C)c2ccc(C)cc2)cc1	0%	95% (active)	-4.5%	0%	98% (active)	-12.2%	-1%	96% (active)	24.1%	2%	96% (active)	3.75%	4%	97% (active)	57.5%	-1%	96% (active)	-2.15%
COc1c(O)cc(C=O)cc1[N+](=O)[O-]	-7%	14%	7.3%	1%	12%	2.15%	-1%	11%	40.3%	4%	20%	69.2%	-1%	1%	-9.85%	-4%	14%	8.1%
COC(=O)C1=C(C(=O)OC)C2(C)OC1C(=O)C21CC1 (centres undefined)	15%	85% (active)	88.3% (active)	18%	94% (active)	84.6% (active)	23%	94% (active)	86.8% (active)	6%	70% (active)	76.2% (active)	20%	91% (active)	93.6% (active)	18%	94% (active)	94.5% (active)
COC(=O)c1ccc(C)cc1C1CN=NC12Cc1cc(C)ccc1C2=O (centres undefined)	10%	50%	5.35%	8%	44%	19.6%	5%	67%	68.6%	6%	44%	37.2%	6%	73% (active)	46.1%	13%	65%	65%
CC1CCC2(CC1)NC1=C(CC(C)CC1)C1=C2CC(C)CC1 (centres undefined)	46%	87% (active)	3.8%	28%	85% (active)	-29.6%	-1%	27%	-21.9%	14%	26%	13.2%	-16%	17%	-4.4%	32%	89% (active)	10.4%
COc1ccc2c(c1)CC[C@@H]1[C@@H]2CC[C@]2(C)/C(=N/OCCN3CCCC3)CC[C@@H]12	95% (active)	99% (active)	89.5% (active)	38%	99% (active)	91.8% (active)	24%	96% (active)	92.1% (active)	46%	98% (active)	89.7% (active)	49%	97% (active)	91.1% (active)	39%	99% (active)	91.1% (active)
COc1cc(O)c2c(c1)C(=O)C1=C(C2=O)[C@@H](C)OC(C)[C@H]1O (some centres undefined)	8%	96% (active)	53.4%	2%	94% (active)	6.2%	8%	97% (active)	-4.5%	1%	95% (active)	-22.4%	21%	97% (active)	-2.75%	8%	97% (active)	-6.25%
C=C1C(=O)OC2C1CCC(=C)C1CC(O)C(=C)C12 (centres undefined)	3%	44%	92.2% (active)	11%	64%	94.2% (active)	0%	70% (active)	93.6% (active)	10%	39%	92.4% (active)	2%	65%	92.5% (active)	8%	70% (active)	31.4%
Nc1nnc2nc(CC(=O)c3ccccc3)/c(=C/C(=O)c3ccccc3)n12	-21%	-10%	-14.1%	-11%	-20%	9.4%	-23%	-6%	1.05%	-17%	-16%	28.6%	5%	-5%	-4.95%	-21%	-9%	-0.3%
C/C(=N/NC(=S)NCc1ccccc1)c1ncccn1	-6%	98% (active)	98.8% (active)	14%	98% (active)	98.9% (active)	2%	98% (active)	99% (active)	7%	98% (active)	97.8% (active)	-23%	98% (active)	98.5% (active)	3%	98% (active)	98.9% (active)
O=C(CCCCCCCCCCc1ccccc1)c1ccc(Cl)cc1	7%	76% (active)	83.7% (active)	5%	79% (active)	42.6%	17%	89% (active)	93.7% (active)	15%	61%	70.8% (active)	13%	72% (active)	94.8% (active)	16%	80% (active)	70.6% (active)

From PubChem BioAssay (NCI)
